Experimental data taken from the supplement of paper PMC8728848.
The entries come from a sample that favours the strongest signals as a whole.

Key:
Experiment in all cases: glycan array binding signal (z-score within array); higher = stronger binding
[1] = test system: Neu5Ac(a2-3)Gal(b1-4)GlcNAc; settings: glycan notation: IUPAC condensed, linker removed
How it was run: (§1)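 The Consortium for Functional Glycomics database supplied 3228 glycan arrays, of which those lacking an available protein sequence were dropped. The binding signal, a within-array Z-score, was averaged across arrays of the same protein sequence and across linkers. Negative scores can be read as non-binding.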

[2] = test system: Neu5Ac(a2-3)Gal(b1-4)[Fuc(a1-3)]GlcNAc(b1-3)GalNAc; settings: glycan notation: IUPAC condensed, linker removed
How it was run: as §1

[3] = test system: Neu5Ac(a2-3)Gal(b1-4)[Fuc(a1-3)]GlcNAc(b1-6)[Gal(b1-3)]GalNAc; settings: glycan notation: IUPAC condensed, linker removed
How it was run: as §1

[4] = test system: Neu5Ac(a2-3)Gal6S(b1-4)GlcNAc; settings: glycan notation: IUPAC condensed, linker removed
How it was run: as §1

[5] = test system: Neu5Ac(a2-3)[GalNAc(b1-4)]Gal(b1-4)GlcNAc(b1-3)GalNAc; settings: glycan notation: IUPAC condensed, linker removed
How it was run: as §1

[6] = test system: Neu5Ac(a2-3)Gal(b1-4)[Fuc(a1-3)]GlcNAc(b1-3)Gal(b1-4)[Fuc(a1-3)]GlcNAc(b1-3)Gal(b1-4)[Fuc(a1-3)]GlcNAc; settings: glycan notation: IUPAC condensed, linker removed
How it was run: as §1

[7] = test system: Neu5Ac(a2-3)Gal(b1-4)[Fuc(a1-3)]GlcNAc(b1-3)Gal; settings: glycan notation: IUPAC condensed, linker removed
How it was run: as §1

[8] = test system: Neu5Ac(a2-3)Gal6S(b1-4)[Fuc(a1-3)]GlcNAc; settings: glycan notation: IUPAC condensed, linker removed
How it was run: as §1

Neu5Ac(a2-3)GalNAc = settings: glycan notation: IUPAC condensed, linker removed
How it was run: as §1

[9] = test system: Neu5Ac(a2-3)[Neu5Ac(a2-6)]GalNAc; settings: glycan notation: IUPAC condensed, linker removed
How it was run: as §1

[10] = test system: Neu5Ac(a2-6)Gal(b1-4)GlcNAc(b1-2)Man(a1-3)[Gal(b1-4)GlcNAc(b1-2)Man(a1-6)]Man(b1-4)GlcNAc(b1-4)GlcNAc; settings: glycan notation: IUPAC condensed, linker removed
How it was run: as §1

[11] = test system: Neu5Ac(a2-3)Gal(b1-4)[Fuc(a1-3)]GlcNAc; settings: glycan notation: IUPAC condensed, linker removed
How it was run: as §1

[12] = test system: Neu5Ac(a2-3)GalNAc(b1-4)GlcNAc; settings: glycan notation: IUPAC condensed, linker removed
How it was run: as §1

[13] = test system: Neu5Ac(a2-3)[GalNAc(b1-4)]Gal(b1-4)GlcNAc; settings: glycan notation: IUPAC condensed, linker removed
How it was run: as §1

Neu5Ac(a2-3)Gal(b1-4)Glc = settings: glycan notation: IUPAC condensed, linker removed; mutation: R125K
How it was run: as §1

[14] = test system: Neu5Ac(a2-3)Gal(b1-4)[Fuc(a1-3)]GlcNAc(b1-3)Gal(b1-4)GlcNAc; settings: glycan notation: IUPAC condensed, linker removed; mutation: R125K
How it was run: as §1

[15] = test system: Neu5Ac(a2-3)Gal(b1-4)[Fuc(a1-3)]GlcNAc6S; settings: glycan notation: IUPAC condensed, linker removed
How it was run: as §1

[16] = test system: Neu5Ac(a2-6)Gal(b1-3)GlcNAc(b1-3)[Gal(b1-4)GlcNAc(b1-6)]Gal(b1-4)Glc; settings: glycan notation: IUPAC condensed, linker removed; mutation: R125K
How it was run: as §1

Neu5Ac(a2-3)Gal = settings: glycan notation: IUPAC condensed, linker removed
How it was run: as §1

[17] = test system: Neu5Ac(a2-3)[GalNAc(b1-4)]Gal(b1-4)Glc; settings: glycan notation: IUPAC condensed, linker removed
How it was run: as §1

Chain of C3b (Homo sapiens), P01024 (P01024 23-667): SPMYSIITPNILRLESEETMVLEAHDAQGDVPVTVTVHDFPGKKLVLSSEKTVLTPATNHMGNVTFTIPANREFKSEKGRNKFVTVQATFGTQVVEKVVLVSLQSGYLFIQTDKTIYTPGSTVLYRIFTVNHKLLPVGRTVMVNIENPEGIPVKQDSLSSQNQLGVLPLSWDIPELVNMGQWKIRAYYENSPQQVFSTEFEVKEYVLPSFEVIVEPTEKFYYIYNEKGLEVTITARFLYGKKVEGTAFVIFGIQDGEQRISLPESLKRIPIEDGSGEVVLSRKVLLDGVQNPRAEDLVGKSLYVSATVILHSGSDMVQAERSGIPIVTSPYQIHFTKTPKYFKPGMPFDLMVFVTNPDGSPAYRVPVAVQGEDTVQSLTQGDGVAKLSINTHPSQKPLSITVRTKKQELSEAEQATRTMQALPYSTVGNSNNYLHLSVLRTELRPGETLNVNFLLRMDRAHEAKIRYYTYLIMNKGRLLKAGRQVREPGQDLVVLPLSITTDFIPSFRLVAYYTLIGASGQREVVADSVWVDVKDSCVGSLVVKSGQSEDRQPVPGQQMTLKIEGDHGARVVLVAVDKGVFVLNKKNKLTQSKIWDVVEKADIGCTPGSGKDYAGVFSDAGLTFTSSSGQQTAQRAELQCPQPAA
Chain of Neurocan (Homo sapiens), O14594 (O14594 other isoform, or with tags, fused parts or gaps): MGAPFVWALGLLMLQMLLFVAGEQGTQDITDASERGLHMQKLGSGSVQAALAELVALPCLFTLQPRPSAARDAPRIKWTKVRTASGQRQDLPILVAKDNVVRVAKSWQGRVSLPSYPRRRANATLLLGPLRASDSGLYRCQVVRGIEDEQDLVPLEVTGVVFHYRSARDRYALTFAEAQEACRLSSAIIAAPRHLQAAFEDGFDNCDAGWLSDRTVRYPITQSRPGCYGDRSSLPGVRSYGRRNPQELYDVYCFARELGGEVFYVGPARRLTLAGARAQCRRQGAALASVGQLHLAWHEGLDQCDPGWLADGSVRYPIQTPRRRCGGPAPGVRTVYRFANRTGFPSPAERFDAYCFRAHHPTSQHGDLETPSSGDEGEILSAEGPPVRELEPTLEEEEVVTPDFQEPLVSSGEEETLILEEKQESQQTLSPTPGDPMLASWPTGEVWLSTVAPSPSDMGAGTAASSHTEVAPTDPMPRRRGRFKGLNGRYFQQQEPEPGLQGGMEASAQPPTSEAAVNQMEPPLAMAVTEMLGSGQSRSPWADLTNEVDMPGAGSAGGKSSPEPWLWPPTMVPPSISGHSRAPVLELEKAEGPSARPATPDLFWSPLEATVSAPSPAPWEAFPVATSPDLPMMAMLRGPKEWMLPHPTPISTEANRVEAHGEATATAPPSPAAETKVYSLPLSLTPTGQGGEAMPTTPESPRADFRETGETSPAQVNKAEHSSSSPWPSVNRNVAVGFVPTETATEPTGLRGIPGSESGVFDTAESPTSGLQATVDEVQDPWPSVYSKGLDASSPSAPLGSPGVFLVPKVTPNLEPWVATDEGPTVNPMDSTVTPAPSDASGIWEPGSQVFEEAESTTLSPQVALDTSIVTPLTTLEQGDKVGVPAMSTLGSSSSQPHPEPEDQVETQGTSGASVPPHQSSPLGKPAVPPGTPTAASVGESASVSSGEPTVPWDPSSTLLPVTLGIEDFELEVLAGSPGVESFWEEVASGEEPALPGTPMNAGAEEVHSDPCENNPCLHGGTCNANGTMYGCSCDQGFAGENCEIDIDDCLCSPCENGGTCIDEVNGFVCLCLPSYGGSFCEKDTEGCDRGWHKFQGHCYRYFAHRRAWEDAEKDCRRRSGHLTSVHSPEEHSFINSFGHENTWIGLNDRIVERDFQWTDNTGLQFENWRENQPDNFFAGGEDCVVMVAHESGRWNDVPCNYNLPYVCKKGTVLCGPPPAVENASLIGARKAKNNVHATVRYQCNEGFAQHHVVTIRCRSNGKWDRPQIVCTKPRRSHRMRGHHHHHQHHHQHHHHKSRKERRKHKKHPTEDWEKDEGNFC
Chain of CHI3L1 (Homo sapiens), P36222 (P36222 whole entry): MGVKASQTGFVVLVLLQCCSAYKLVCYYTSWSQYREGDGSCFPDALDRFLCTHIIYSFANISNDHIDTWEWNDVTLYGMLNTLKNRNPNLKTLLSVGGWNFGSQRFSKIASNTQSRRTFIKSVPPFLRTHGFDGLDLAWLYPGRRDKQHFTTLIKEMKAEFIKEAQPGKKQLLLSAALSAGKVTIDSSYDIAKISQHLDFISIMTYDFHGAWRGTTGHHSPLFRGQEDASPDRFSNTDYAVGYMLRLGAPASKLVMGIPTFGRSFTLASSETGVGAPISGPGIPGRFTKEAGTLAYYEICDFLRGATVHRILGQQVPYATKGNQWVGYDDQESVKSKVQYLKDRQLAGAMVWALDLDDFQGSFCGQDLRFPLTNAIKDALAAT
Chain of wLAT-1A (Homo sapiens), Q01650 (Q01650 whole entry): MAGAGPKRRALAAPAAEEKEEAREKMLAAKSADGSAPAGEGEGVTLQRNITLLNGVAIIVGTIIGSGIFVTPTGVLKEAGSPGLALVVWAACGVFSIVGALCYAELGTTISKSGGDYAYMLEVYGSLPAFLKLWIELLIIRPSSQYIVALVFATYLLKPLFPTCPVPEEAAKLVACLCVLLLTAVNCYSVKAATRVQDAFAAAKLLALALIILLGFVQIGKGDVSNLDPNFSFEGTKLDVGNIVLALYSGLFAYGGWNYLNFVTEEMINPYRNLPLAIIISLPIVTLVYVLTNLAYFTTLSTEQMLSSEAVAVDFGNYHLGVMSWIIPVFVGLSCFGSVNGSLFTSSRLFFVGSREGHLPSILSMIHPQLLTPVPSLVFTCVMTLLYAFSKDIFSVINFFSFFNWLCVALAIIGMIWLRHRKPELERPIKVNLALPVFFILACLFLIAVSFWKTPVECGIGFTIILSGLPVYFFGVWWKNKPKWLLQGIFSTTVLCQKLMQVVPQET
Chain of 6RG (Lolium perenne) (chain, as listed by the source): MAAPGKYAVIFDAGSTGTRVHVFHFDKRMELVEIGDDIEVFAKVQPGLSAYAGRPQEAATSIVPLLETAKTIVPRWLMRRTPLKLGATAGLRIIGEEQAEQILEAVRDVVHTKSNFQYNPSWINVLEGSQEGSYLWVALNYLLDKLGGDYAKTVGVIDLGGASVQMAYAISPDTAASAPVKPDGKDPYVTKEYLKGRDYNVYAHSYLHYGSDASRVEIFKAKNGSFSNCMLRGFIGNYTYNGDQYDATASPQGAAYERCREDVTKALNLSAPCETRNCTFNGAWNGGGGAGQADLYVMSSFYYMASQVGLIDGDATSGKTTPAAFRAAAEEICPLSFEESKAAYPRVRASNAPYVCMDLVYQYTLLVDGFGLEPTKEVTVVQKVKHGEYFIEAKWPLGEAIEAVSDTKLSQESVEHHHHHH
Chain of Regenerating Gene IV (Homo sapiens), Q9BYZ8 (Q9BYZ8 whole entry, looked up): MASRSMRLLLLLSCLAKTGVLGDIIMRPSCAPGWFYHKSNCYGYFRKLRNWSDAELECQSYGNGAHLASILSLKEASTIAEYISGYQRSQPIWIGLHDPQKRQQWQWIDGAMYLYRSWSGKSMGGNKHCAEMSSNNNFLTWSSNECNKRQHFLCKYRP
Chain of 6RG (Lolium perenne), B9U140 (B9U140 entry or part of it): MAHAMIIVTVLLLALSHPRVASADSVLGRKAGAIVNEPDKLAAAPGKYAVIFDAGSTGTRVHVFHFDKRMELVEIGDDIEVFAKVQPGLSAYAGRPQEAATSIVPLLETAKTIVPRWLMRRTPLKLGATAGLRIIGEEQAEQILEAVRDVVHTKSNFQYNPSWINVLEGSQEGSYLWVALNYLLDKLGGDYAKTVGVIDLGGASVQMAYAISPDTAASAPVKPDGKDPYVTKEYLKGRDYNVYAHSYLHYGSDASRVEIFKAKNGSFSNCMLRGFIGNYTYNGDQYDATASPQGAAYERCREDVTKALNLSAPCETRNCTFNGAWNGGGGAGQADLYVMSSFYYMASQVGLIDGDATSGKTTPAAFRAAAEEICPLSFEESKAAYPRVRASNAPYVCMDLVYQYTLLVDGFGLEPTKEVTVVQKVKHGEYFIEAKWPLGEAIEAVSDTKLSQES
Chain of PILRb (Mus musculus), Q2YSF2 (Q2YSF2 entry or part of it): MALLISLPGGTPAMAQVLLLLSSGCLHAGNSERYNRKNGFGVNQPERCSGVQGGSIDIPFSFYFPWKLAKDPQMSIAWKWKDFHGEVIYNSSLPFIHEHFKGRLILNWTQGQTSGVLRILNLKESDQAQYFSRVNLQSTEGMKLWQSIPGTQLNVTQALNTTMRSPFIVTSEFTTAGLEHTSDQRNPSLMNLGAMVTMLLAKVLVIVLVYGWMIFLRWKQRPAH
Chain of Aggrecan (Rattus norvegicus), NP_071526 (chain, as listed by the source): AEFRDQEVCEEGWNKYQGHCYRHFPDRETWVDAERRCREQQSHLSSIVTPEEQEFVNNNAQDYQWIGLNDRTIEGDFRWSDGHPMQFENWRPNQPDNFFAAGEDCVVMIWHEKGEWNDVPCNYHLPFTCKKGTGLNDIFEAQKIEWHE

With HARE (Homo sapiens), Q8WWQ8 the “glycan array binding signal (z-score)” value [1] was -0.41.

Neurocan (Homo sapiens), O14594 was tested, and the “glycan array binding signal (z-score)” value [2] was 4.45, the “glycan array binding signal (z-score)” value [3] was 3.52 and the “glycan array binding signal (z-score)” value [4] was -1.3. The “glycan array binding signal (z-score)” value [5] was -0.87.

Aggrecan (Rattus norvegicus), NP_071526 was tested, and the “glycan array binding signal (z-score)” value [6] was -0.136.

In the case of CHI3L1 (Homo sapiens), P36222, the “glycan array binding signal (z-score)” value [2] was -0.075, the “glycan array binding signal (z-score)” value [7] was -0.104 and the “glycan array binding signal (z-score)” value [8] was -0.117. The “glycan array binding signal (z-score)” value (Neu5Ac(a2-3)GalNAc) was -0.131.

With wLAT-1A (Homo sapiens), Q01650 the “glycan array binding signal (z-score)” value [4] was 0.097, the “glycan array binding signal (z-score)” value [9] was 0.503 and the “glycan array binding signal (z-score)” value [10] was -0.898.

With C3b (Homo sapiens), P01024 the “glycan array binding signal (z-score)” value [11] was 0.03, the “glycan array binding signal (z-score)” value [12] was 1.01 and the “glycan array binding signal (z-score)” value [13] was -0.304. The “glycan array binding signal (z-score)” value [10] was -0.286.

With Siglec-8 (Homo sapiens), Q9NYZ4 the “glycan array binding signal (z-score)” value (Neu5Ac(a2-3)Gal(b1-4)Glc) was 6.29, the “glycan array binding signal (z-score)” value [14] was -0.182 and the “glycan array binding signal (z-score)” value ([7]; mutation: R125K) was 0.14. For the same substance, the “glycan array binding signal (z-score)” value ([15]; mutation: R125K) was -0.382, the “glycan array binding signal (z-score)” value [4] was 16.9 and the “glycan array binding signal (z-score)” value [8] was 15. The “glycan array binding signal (z-score)” value [12] was -0.069 and the “glycan array binding signal (z-score)” value [16] was -0.472.

With PILRb (Mus musculus), Q2YSF2 the “glycan array binding signal (z-score)” value [15] was -0.229 and the “glycan array binding signal (z-score)” value [13] was -0.329.

With 6RG (Lolium perenne), B9U140 the “glycan array binding signal (z-score)” value [4] was 1.4 and the “glycan array binding signal (z-score)” value [9] was -0.334.

6RG (Lolium perenne) was tested, and the “glycan array binding signal (z-score)” value [15] was -0.352, the “glycan array binding signal (z-score)” value (Neu5Ac(a2-3)Gal) was -0.339 and the “glycan array binding signal (z-score)” value [9] was -0.349.

For MpAFP RI GFP (Marinomonas primoryensis), the “glycan array binding signal (z-score)” value [3] was 0.494, the “glycan array binding signal (z-score)” value [4] was -0.72 and the “glycan array binding signal (z-score)” value (Neu5Ac(a2-3)GalNAc) was 2.97.

With “Regenerating Gene IV (Homo sapiens), Q9BYZ8” the “glycan array binding signal (z-score)” value [3] was 0.692 and the “glycan array binding signal (z-score)” value [17] was 0.356.
